# Source: PubChem BioAssay
# Activity calls are given as the source filed them. Cut-off read from the data, not from the text of the source, unless noted: active = inhibition above about 80%; inactive = the rest.
# How the values were obtained:
# [1] = LFS_MB_P medulloblastoma growth inhibition, cell-based, chromothripsis tumors, cisplatin or BGB combos (AID 1671449); conditions: LFS_MB_P medulloblastoma cells;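 note: cells exposed for 96 hours; 0% = vehicle DMSO and 100% = killing by high DMSO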
# [2] = HDN33 neuroblastoma growth inhibition, cell-based, chromothripsis tumors, cisplatin or BGB combos (AID 1671450); conditions: HDN33 neuroblastoma cells, stronger effect = higher value;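 note: cells exposed to compound for four days; 0% = vehicle DMSO and 100% = cell killing by high DMSO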
# [3] = ICB984 medulloblastoma cell growth inhibition, synergistic combos for chromothripsis tumors, cisplatin or BGB combos (AID 1671451; call rule not given here;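 note: cells exposed for 96 hours before readout; 0% = vehicle DMSO and 100% = killing by high DMSO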); conditions: ICB984 medulloblastoma cells, drug combinations, stronger effect = higher value
# [4] = LFS_MB_1R medulloblastoma cell growth inhibition, synergistic combos for chromothripsis tumors, cisplatin or BGB combos (AID 1671452); conditions: LFS_MB_1R medulloblastoma cells, stronger effect = higher value;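 note: cells exposed for 96 hours before readout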
# [5] = HTB85 osteosarcoma cell growth inhibition, synergistic combos for chromothripsis tumors, BGB or cisplatin IC20 combos (AID 1671453); conditions: HTB85 osteosarcoma cells, drug combinations, stronger effect = higher value;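 note: cells exposed for 96 hours before readout; 0% = vehicle DMSO and 100% = high DMSO killing control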
# [6] = CRL2098 osteosarcoma cell growth inhibition, synergistic combos for chromothripsis tumors, BGB or cisplatin IC20 combos (AID 1671454); conditions: CRL2098 osteosarcoma cells, drug combinations, stronger effect = higher value;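 note: cells exposed for 96 h before readout; 0% = vehicle DMSO and 100% = killing by high DMSO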
# [7] = HD-MB03 medulloblastoma cell growth inhibition, synergistic combos for chromothripsis tumors, BGB or cisplatin IC20 combos (AID 1671455; in the data active = inhibition above about 83%;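 note: 0% = vehicle DMSO and 100% = high DMSO as cytotoxic control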); conditions: HD-MB03 medulloblastoma cells, stronger effect = higher value
# [8] = UWB1.289 ovarian carcinoma cell growth inhibition, synergistic combos for chromothripsis tumors, BGB or cisplatin combos (AID 1671456); conditions: UWB1.289 ovarian carcinoma cells, stronger effect = higher value;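 note: cells exposed to compound for four days; 0% = vehicle DMSO and 100% = killing by high DMSO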
# [9] = LFS_MB_2R medulloblastoma cell growth inhibition, synergistic combos for chromothripsis tumors, cisplatin combos (AID 1671457); conditions: LFS_MB_2R medulloblastoma cells, stronger effect = higher value;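 note: cells exposed to compound for four days before readout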
# [10] = MDA-MB-436 breast carcinoma cell growth inhibition, synergistic combos for chromothripsis tumors, BGB or cisplatin combos (AID 1671458; call rule not given here;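 note: cells exposed for 96 hours; 0% = vehicle DMSO and 100% = killing by high DMSO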); conditions: MDA-MB-436 breast carcinoma growth inhibition, drug combinations, stronger effect = higher value
# [11] = UWB1.289_BRCA1 ovarian cancer growth, cell-based, BGB or cisplatin combinations (AID 1671459); conditions: UWB1.289 BRCA1 ovarian carcinoma, drug combinations, stronger effect = higher value
# [12] = human astrocyte viability loss, single and combined drugs, cytotoxicity control for chromothriptic childhood tumor combination screen, cell-based, BGB or cisplatin IC20 combos (AID 1671460); conditions: Human astrocytes, drug combinations, stronger effect = higher value;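 note: cells exposed to compounds for 96 hours before viability readout; 0% = vehicle and 100% = killing control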
# [13] = growth inhibition of BT084 medulloblastoma cells, cell-based, ICGC_MB145, cisplatin and BGB IC40 combos (AID 1671461); conditions: drug combinations, stronger effect = higher value;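 note: cells exposed to drugs for 96 hours; 0% = vehicle DMSO and 100% = high DMSO full killing control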
# [14] = growth inhibition of RCMB18 medulloblastoma cells, cell-based, cisplatin and BGB IC40 combos (AID 1671462); conditions: stronger effect = higher value;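 note: cells exposed to compound for four days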
# [15] = growth inhibition of CRL1545 osteosarcoma cells, cell-based, cisplatin and BGB IC20 combos (AID 1671464); conditions: stronger effect = higher value;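 note: cells exposed to compound for 96 hours before readout; 0% = vehicle DMSO and 100% = high DMSO killing control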
# [16] = measured here: combination with BGB IC40, at 0.05 µM
# [17] = measured here: with BGB IC20 combination, at 0.5 µM
# [18] = measured here: with cisplatin IC20 combination, at 0.5 µM
# [19] = measured here: combination with cisplatin, at 0.5 µM
# [20] = measured here: combination with cisplatin, at 5 µM
compound,measurement,setting,value
C=C(C)C1CCC2(C(=O)O)CCC3(C)C(CCC4C5(C)CCC(O)C(C)(C)C5CCC43C)C12 (stereo not drawn),inhibition,"[1]; at 0.5 µM, stronger effect = higher value",-26.5% (inactive)
same,inhibition,"[1]; measured here: combination with BGB IC20, at 0.005 µM",-25.5%
same,inhibition,"[1]; measured here: combination with BGB IC40, at 0.005 µM",15.5%
same,inhibition,[1]; [16],-1.2%
same,inhibition,"[1]; measured here: combination with cisplatin, at 0.5 µM, stronger effect = higher value",-45.1%
same,inhibition,"[1]; measured here: combination with cisplatin, at 5 µM, stronger effect = higher value",-28.2%
same,inhibition,"[2]; BGB combo, at 5 µM",-9.64%
same,inhibition,[2]; at 0.5 µM,-2.09% (inactive)
same,inhibition,"[2]; cisplatin combo, at 5 µM",-9.94%
same,inhibition,[2]; [17],-1.87%
same,inhibition,[2]; [18],-3.24%
same,inhibition,"[2]; single agent, at 5 µM",-1.41%
same,inhibition,"[3]; BGB IC20 combo, at 0.005 µM",-15.2%
same,inhibition,"[3]; BGB IC40 combo, at 0.005 µM",-18.6%
same,inhibition,"[3]; BGB IC40 combo, at 0.05 µM",9.33%
same,inhibition,[3]; at 0.5 µM,-29.1% (inactive)
same,inhibition,"[3]; cisplatin combo, at 0.05 µM",9.33%
same,inhibition,"[3]; cisplatin combo, at 0.5 µM",-38%
same,inhibition,"[3]; cisplatin combo, at 5 µM",-7.17%
same,inhibition,"[3]; measured here: 5 uM single agent, at 5 µM",-4.58%
same,inhibition,[4]; at 0.5 µM,-20% (inactive)
same,inhibition,[4]; [16],-20.5%
same,inhibition,[4]; [19],-33%
same,inhibition,[4]; [20],-12.9%
same,inhibition,[5]; at 0.5 µM,-2.9% (inactive)
same,inhibition,"[5]; measured here: with BGB IC20, at 0.5 µM",-17.7%
same,inhibition,"[5]; measured here: with BGB IC20, at 5 µM",-3.73%
same,inhibition,"[5]; measured here: with cisplatin IC20, at 0.5 µM",-4.54%
same,inhibition,"[5]; measured here: with cisplatin IC20, at 5 µM",5.41%
same,inhibition,"[5]; single agent, at 5 µM",-0.003%
same,inhibition,[6]; at 0.5 µM,-11.7% (inactive)
same,inhibition,"[6]; measured here: combination with BGB at IC20, at 0.5 µM",-25.6%
same,inhibition,"[6]; measured here: combination with cisplatin at IC20, at 0.5 µM",19.7%
same,inhibition,[7]; at 0.5 µM,-2.78% (inactive)
same,inhibition,"[7]; measured here: combo with BGB at IC20, at 0.5 µM",-2.46%
same,inhibition,"[7]; measured here: combo with cisplatin at IC20, at 0.5 µM",-4.95%
same,inhibition,[8]; at 0.5 µM,0.66% (inactive)
same,inhibition,"[8]; measured here: inhibition with BGB combination, at 0.05 µM",-7.77%
same,inhibition,"[8]; measured here: inhibition with cisplatin combination, at 0.05 µM",-4.44%
same,inhibition,[9]; at 0.5 µM,0.87% (inactive)
same,inhibition,[9]; [19],-5.32%
same,inhibition,[9]; [20],12.1%
same,inhibition,[10]; at 0.5 µM,-18.9% (inactive)
same,inhibition,"[10]; measured here: BGB combination, at 0.5 µM",-9.2%
same,inhibition,"[10]; measured here: BGB combination, at 5 µM",-5.74%
same,inhibition,"[10]; measured here: cisplatin combination, at 0.5 µM",-43.5%
same,inhibition,"[10]; measured here: cisplatin combination, at 5 µM",3.21%
same,inhibition,"[11]; BGB combination, concentration series, at 5 µM",-4.55%
same,inhibition,[11]; at 0.5 µM,-1.24% (inactive)
same,inhibition,"[11]; cisplatin combination, concentration series, at 5 µM",-5.38%
same,inhibition,[12]; at 0.5 µM,6.79% (inactive)
same,inhibition,"[12]; measured here: combo with BGB IC20, at 0.5 µM",-11.2%
same,inhibition,"[12]; measured here: combo with cisplatin IC20, at 0.5 µM",21%
same,inhibition,[13]; at 0.5 µM,-12.4% (inactive)
same,inhibition,"[13]; cisplatin combination, at 0.5 µM",-2.33%
same,inhibition,"[13]; cisplatin combination, at 5 µM",-35.9%
same,inhibition,"[13]; measured here: BGB IC40 combination 0.05 uM, at 0.05 µM",10.4%
same,inhibition,"[13]; single agent, at 5 µM",-5.82%
same,inhibition,[14]; at 0.5 µM,-0.59% (inactive)
same,inhibition,"[14]; cisplatin combo, at 5 µM",-5.83%
same,inhibition,"[14]; measured here: BGB IC40 combination, at 0.05 µM",12.3%
same,inhibition,[14]; [19],-32.4%
same,inhibition,"[14]; single agent, at 5 µM",7.3%
same,inhibition,[15]; at 0.5 µM,-2.94% (inactive)
same,inhibition,[15]; [17],-13.1%
same,inhibition,[15]; [18],2.15%
same,inhibition,"[15]; single agent, at 0.05 µM",-25.4%
same,inhibition,"[15]; single agent, at 5 µM",16.8%
